Experimental findings from PubChem BioAssay AID1851 (National Center for Advancing Translational Sciences (NCATS), 2009) are described below.

Where “and” joins values, the source holds several entries; their conditions need not be identical. Equal entries are not always repeated. The whole screen tested about 16,000 compounds, of which about 4,000 (25%) were called active. Roughly 26% stayed inconclusive and do not appear here. The list is a sample of the results. Values without a mark were called inactive. Calls come from the whole dose curve; as a rule, active = well fitted curve in the direction sought with a large enough effect; inconclusive = small, poorly fitted or top-dose-only effect, or effect the other way; inactive = no such curve, though single readings can be large or run the other way.
% is set by controls: 0 for no effect and ±100 for the full control effect.

This experiment deals with Cytochrome P450 2C9 (Homo sapiens) (UniProt P11712). Briefly: Cytochrome panel assay with activity outcomes. The following applies: recombinant CYP, pro-luciferin dealkylation, luminescence, p450-cyp2c9; series mostly up to 57.1 µM.
Sequence of Cytochrome P450 2C9 (Homo sapiens) (P11712 whole entry, looked up): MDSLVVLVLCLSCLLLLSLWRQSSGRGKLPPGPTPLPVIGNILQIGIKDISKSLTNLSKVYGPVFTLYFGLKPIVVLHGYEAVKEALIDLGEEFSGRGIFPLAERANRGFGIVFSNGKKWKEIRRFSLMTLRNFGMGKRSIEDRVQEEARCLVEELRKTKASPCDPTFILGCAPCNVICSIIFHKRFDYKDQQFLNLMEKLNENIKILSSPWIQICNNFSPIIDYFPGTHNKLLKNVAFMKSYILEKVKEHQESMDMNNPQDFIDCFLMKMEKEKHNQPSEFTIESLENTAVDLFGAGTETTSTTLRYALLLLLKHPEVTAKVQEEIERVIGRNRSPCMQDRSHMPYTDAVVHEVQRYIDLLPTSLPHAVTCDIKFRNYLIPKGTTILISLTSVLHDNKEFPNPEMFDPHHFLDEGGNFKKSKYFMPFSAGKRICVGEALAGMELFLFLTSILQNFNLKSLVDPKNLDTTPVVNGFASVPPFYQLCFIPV
A word on the AC50: it is the concentration giving half of the maximal activity seen. For `c1ccc(SCCc2ccncc2)cc1`, the AC50 is 1.12 µM (active) and 1.26 µM (active).
Still for that read-out and setting: under `O=C(Nc1ccc2c(c1)OCCO2)c1cc2sccc2n1Cc1ccc(F)cc1` stands 3.55 µM (active); under `CCOC(=O)CCCNC(=O)CCCNC(=O)C(c1ccccc1)c1ccccc1`, “inactive”; under `COC(=O)c1nn(-c2ccc(OC)cc2)c(=O)cc1Oc1cccc(Cl)c1`, “inactive”.
Same read-out and setting: then `Cn1c(SCC(=O)c2ccc3c(c2)Cc2ccccc2-3)nnc1-c1ccccc1`, with 8.91 µM (active); and `CC(C)n1nnnc1SCC(=O)NCCc1ccccc1`, with 15.8 µM (active).
The same measure, in the same setting: then `Cc1ccc(NC(=S)/C(=C(\[O-])c2ccc(C)c([N+](=O)[O-])c2)[n+]2ccccc2)cc1C`, with “inactive”; and `COCC(=O)N1CCC2(CC1)CCN(c1cccc(-c3ccccc3)c1)CC2`, with “inactive”; and `O=C(Nc1cccc(F)c1)/C(=C\c1ccco1)NC(=O)c1cccs1`, with 31.6 µM (active).
`O=c1c[n+](CCCC[n+]2cc(=O)o[nH]2)[nH]o1`: the activity, negative = inhibition was 10.6% [at 11.4 µM].
Regarding `N#Cc1nc(-c2ccc(OCc3ccccc3)cc2)oc1NCCN1CCOCC1`, the AC50 was 7.94 µM (active).
Consider `Cn1cc(-c2nc3cnc(N4CCNCC4)nc3n(C)c2=O)c2ccccc21`, for which the AC50 is 7.94 µM (active).
Take `COC(=O)N[C@H](c1ccccc1)[C@@]1(C)C[C@@H]1[C@@H](C)C(=O)Nc1ccc2ccccc2c1`: the AC50 was 3.98 µM (active).
In the case of `N#Cc1cccc(NC(=O)N2CC[C@@]3(CCCN(C(=O)c4ccncc4)C3)C2)c1`, the AC50 entry is “inactive”.
Regarding `CN(C)S(=O)(=O)Nc1ccccn1`, the activity, negative = inhibition was 0.0893% [at 11.4 µM].
On to `COc1ccccc1C(=O)N1CCN(c2ccccn2)CC1`, for which the AC50 is 14.1 µM (active).
`CCN(CC)CCOC(=O)[C@@H](Cc1cccc2ccccc12)C[C@@H]1CCCO1`: the activity, negative = inhibition is 19.7% [at 25.6 µM].
With `NC(=O)N/N=C\c1ccc([N+](=O)[O-])o1`, the AC50 result is “inactive”.
`CN(Cc1cccc2ccccc12)Cc1cccc2ccccc12`: the activity, negative = inhibition was -23.2% [at 11.4 µM].
`O=C(/C=C\c1ccccc1)c1ccccc1O`: the activity, negative = inhibition is -9.15% [at 11.4 µM].
For `O=C(O)C1(Nc2ccc(Cl)cc2)CCCC1`, the activity, negative = inhibition was -21.4% [at 11.4 µM].
In the case of `Cc1c(-c2ccc(F)cc2)nc(N)c(C#N)c1-c1cccs1`, the AC50 was 1.58 µM (active).
In the case of `O=C1C2C3C=CC(C3)C2C(=O)N1c1ncn[nH]1` (stereo not given), the AC50 entry is “inactive”.
For the compound `CCn1c(O)c(/C=N/N=C2CCCC2)c2ccc(C3=NNC(=O)CC3)cc21`, the AC50 entry is “inactive”.
Regarding `Cc1cc(Cc2c(C)c(C)c(Cc3cc(C)cc(C(C)(C)C)c3O)c(C)c2C)c(O)c(C(C)(C)C)c1`, the activity, negative = inhibition was 9.35% [at 11.4 µM].
On to `CC(=O)N1CCc2cc(Br)cc(S(=O)(=O)N3CCN(C(=O)c4ccco4)CC3)c21`, for which the AC50 was 5.01 µM (active).
Same read-out and setting: then `COc1ccccc1N1CCN(C[C@@H](C(=O)NC(C)(C)C)c2ccccc2)CC1`, with “inactive”.
With `CC(C)n1c(=O)c2c(O)cc(=O)oc2c2ccccc21`, the AC50 result is “inactive”.
Still for that read-out and setting: then `Cc1ccc(C(=O)C(OC(=O)CNS(=O)(=O)c2ccccc2)c2ccccc2)cc1` (stereo not given), with 7.08 µM (active).
As for `FC(F)(F)c1cccc(-c2nc3nc(Cl)c(Cl)nc3[nH]2)c1`, the AC50 was 3.98 µM (active).
In the case of `CN(C)CCNC(=S)Nc1cccc(Cl)c1`, the AC50 entry was “inactive”.
On the same count and under the same terms, then `CC(C(=O)NC1CCCC1)N(C(=O)c1snc(C(N)=O)c1N)c1ccc2c(c1)OCCO2` (stereo not given), with 12.6 µM (active); and `O=C(COc1ccc2ccccc2c1)NNC(=O)Cc1cccc2ccccc12`, with “inactive”.
As to `NCCSCCc1ccccc1`, the activity, negative = inhibition was -27.8% [at 11.4 µM].
Turning to `COc1ccc(O[C@H]2C=C[C@@H](c3ccccc3)O[C@H]2CO/N=C(/C)CCC(=O)OC[C@@H]2O[C@H](C#Cc3ccccc3)C=C[C@@H]2Oc2ccc(C)cc2)cc1`, the activity, negative = inhibition was -16.6% [at 11.4 µM].
The same measure, in the same setting: under `CN(Cc1ccco1)c1nc(-c2ccc3c(c2)OCO3)nc2ccccc12` stands -18.1% [at 2.29 µM]; under `CC(=O)OC[C@@H]1O[C@H](C/C=N\O[C@@H](C)c2cn([C@H]3COC[C@H]3O)nn2)C=C[C@@H]1OC(C)=O`, 17.7% [at 11.4 µM].
Turning to `CC(C)=NO[C@@H](C)CN1CCCCc2nc(C)c(C)cc21`, the activity, negative = inhibition was 19.8% [at 11.4 µM].
In the case of `O=c1c2ccccc2ncn1CCCSc1ccccc1`, the AC50 is 14.1 µM (active).
Consider `CC(=O)c1c(N2CCC(C(N)=O)CC2)nc(=S)n(-c2ccccc2)c1C`, for which the AC50 result is “inactive”.
As to `CCCOc1ccccc1-c1nc2n[nH]nc2c(=O)[nH]1`, the AC50 entry was “inactive”.
On the same count and under the same terms, then `Cc1nc(SC(C(=O)c2ccccc2)c2ccccc2)n[nH]1` (stereo not given), with 4.47 µM (active).
On the same count and under the same terms, then `CN1C(=O)CC[C@@H]1c1cccnc1`, with “inactive”; and `CC(C)c1ccc(CN(C(=O)C2COc3ccccc3O2)C2CCS(=O)(=O)C2)cc1` (stereo not given), with 11.2 µM (active); and `COc1cccc(NC(=O)c2cc(-c3cccnc3)nc3c(Cl)cccc23)c1`, with 0.794 µM (active).
Regarding `CC1CCN(CC(=O)N2c3ccccc3Sc3cc4ccccc4cc32)CC1`, the activity, negative = inhibition is -17.9% [at 11.4 µM].
The same measure, in the same setting: then `COc1cccc(-c2cc(NCc3ccccc3)ncn2)c1`, with -1.27% [at 2.29 µM]; and `Cc1[nH]c(N)nc(=S)c1CCC(=O)O`, with 2.61% [at 11.4 µM].
For `C[N+](C)(C)c1ccc([C@H](N)C(=O)O)cc1`, the activity, negative = inhibition was -14.1% [at 11.4 µM].
Consider `CCSc1nnc(NC(=O)C(C(F)(F)F)C(F)(F)F)s1`, for which the AC50 was 7.94 µM (active).
As for `O=C1C2=CC[C@H]3C(=O)N(c4cccc(Oc5ccccc5)c4)C(=O)[C@@H]3[C@@H]2[C@H](O)[C@@H]2O[C@H]12`, the activity, negative = inhibition was 4.88% [at 11.4 µM].
With `CN(C)CCNC(=O)c1cc(Br)ccc1Cl`, the AC50 result is “inactive”.
For `COc1ccc(N2C(=O)CCC(C(=O)O)C2c2ccc(F)cc2)cc1` (stereo not given), the AC50 entry was “inactive”.
Same read-out and setting: under `COCC(=O)N1CCC2(CCCN(C(=O)Nc3cccc(C#N)c3)C2)CC1` stands “inactive”.
Turning to `CN1CCN(CN2C(=O)C3C4C=CC(C3C2=O)C2C3C(=O)N(CN5CCN(C)CC5)C(=O)C3C42)CC1` (stereo not given), the activity, negative = inhibition was -2.91% [at 11.4 µM].
Regarding `O=C(c1n[nH]c(=O)c2ccccc12)N1CCN(C2c3ccccc3-c3ccccc32)CC1`, the AC50 was 2.82 µM (active).
For the compound `COc1ccc(C2C(C(=O)N3CCOCC3)CCC(=O)N2c2ccc(OC)cc2)cc1` (stereo not given), the AC50 result was “inactive”.
Same read-out and setting: under `O=C1C(=O)N(c2cccc(Cl)c2)C(c2ccccc2[N+](=O)[O-])/C1=C(\O)c1ccccc1` (stereo not given) stands 2 µM (active); under `O=C(NC(N1CCCC1)C(Cl)(Cl)Cl)c1ccccc1` (stereo not given), “inactive”; under `Cc1cccc(C)c1OC[C@H](C)N`, “inactive”.
For the compound `Nc1cc(-c2nn[nH]n2)ccc1F`, the AC50 is 12.6 µM (active).
Still for that read-out and setting: under `Cc1cc(=O)[nH]c2c1c(C)nn2C1CCOC(C)(C)C1` (stereo not given) stands “inactive”.
As to `O=C(Nc1ccc(-c2cn3ccccc3n2)cc1)c1cc(Br)ccc1O`, the activity, negative = inhibition is -1.72% [at 11.4 µM].
On to `S[C@@H]1CCCN(Cc2ccccc2)C1`, for which the activity, negative = inhibition was -2.17% [at 11.4 µM].
On the same count and under the same terms, then `NS(=O)(=O)c1cc(C(=O)O)c(Cl)c([N+](=O)[O-])c1Cl`, with 8.24% [at 11.4 µM].
`O=c1c(-c2cccc(F)c2)nc2cncnc2n1C1CC1`: the AC50 result is “inactive”.
The same measure, in the same setting: under `CCn1ccnc1C[C@@H]1COc2ccccc2O1` stands “inactive”; under `CCOC(=O)c1cc(-c2ccccc2)sc1NC(=O)c1ccc(OC)cc1`, 11.2 µM (active).
Regarding `Cn1c(N)nc2c(nc(OCc3ccccc3)n2[C@@H]2O[C@H](CO)[C@@H](O)[C@@H]2O)c1=O`, the activity, negative = inhibition is 1.04% [at 11.4 µM].
Turning to `N#Cc1cccc(-c2cc(NCc3cccs3)ncn2)c1`, the activity, negative = inhibition was -9.65% [at 2.29 µM].
On to `Cc1ccccc1-n1nc2c(c1NC(=O)c1c(-c3ccccc3Cl)noc1C)CSC2`, for which the AC50 is 1.41 µM (active).
`CN(C)C(=O)c1ccc(-c2nc(Nc3ccccc3)c3ccccc3n2)cc1`: the activity, negative = inhibition is -13.3% [at 2.29 µM].
In the case of `c1cncc(-c2cc(NCc3cccs3)ncn2)c1`, the activity, negative = inhibition is -6.08% [at 2.29 µM].
Same read-out and setting: under `Cc1noc(C)c1-c1ccc2ncnc(N(C)C)c2c1` stands 10.9% [at 2.29 µM].
Take `CO[C@@H]1COC(=O)[C@H](Cc2ccccc2)NC(=O)C/C=C\[C@@H](C)[C@H](OC)COC(=O)[C@@H](C)NC(=O)C/C=C\[C@H]1C`: the activity, negative = inhibition was -11.8% [at 11.4 µM] and -14.5% [at 11.4 µM].
Take `O=C(O)C12CC3(C(=O)O)CC(C(=O)O)(CC(C(=O)O)(C1)C3=O)C2=O`: the activity, negative = inhibition was -3.16% [at 11.4 µM].
As for `NCC[C@H](O)C(=O)N[C@H]1C[C@@H](N)[C@@H](O[C@H]2O[C@@H](CN)[C@@H](O)[C@@H](O)[C@@H]2O)[C@@H](O)[C@@H]1O[C@H]1O[C@@H](CO)[C@@H](O)[C@@H](N)[C@@H]1O`, the AC50 result is “inactive”.
Same read-out and setting: then `CNC(=O)c1ccc(-c2sc3nc(N4CCOCC4)c4c(c3c2N)CC(C)(C)OC4)o1`, with 4.47 µM (active).
On to `Cc1noc(C)c1C(=O)N1CCC2(CCCN(Cc3nccs3)C2)CC1`, for which the AC50 entry was “inactive”.
In the case of `O=C(c1cnccn1)N1CCC2(CC1)CN(c1ccccc1)C2`, the AC50 entry was “inactive”.
The same measure, in the same setting: under `COc1ccc(-c2nc3cnc(N4CCN(C)CC4)nc3n(CCC#N)c2=O)cc1` stands “inactive”.
Take `O=S(=O)(c1cccc(C(F)(F)F)c1)N1CCC(c2cc(-c3cccc4ccccc34)n[nH]2)CC1`: the AC50 result was “inactive”.
On the same count and under the same terms, under `CCCCC1CCC(c2nc(-c3ccccn3)no2)CC1` (stereo not given) stands 14.1 µM (active).
As for `CSC1=N/C(=C\c2ccc3c(c2)OCO3)C(=O)S1`, the AC50 entry was “inactive”.
The same measure, in the same setting: then `Cc1cccc(NC(=S)N(CCc2nc3cc(C)c(C)cc3[nH]2)Cc2cccnc2)c1`, with 7.94 µM (active).
Consider `O=S(=O)(c1ccccc1)N1CCC2(CC1)CN(C(c1ccccc1)c1ccccc1)C2`, for which the AC50 is 1 µM (active).
As to `COc1ccc(CN(CCN(C)C)c2ccccn2)cc1`, the AC50 result is “inactive”.
Consider `CO[C@@H]1COC(=O)[C@@H](CCSC)NC(=O)C/C=C\[C@@H](C)COC(=O)CCC[C@H]1C`, for which the activity, negative = inhibition is -5.5% [at 11.4 µM].
With `Cc1ccc(C(=O)N/C(=C\c2ccc([N+](=O)[O-])cc2)C(=O)NCCc2ccccc2)cc1`, the AC50 entry was “inactive”.
On the same count and under the same terms, under `C/C(=N\NC(=O)c1ccc(Br)cc1)c1ccccc1` stands “inactive”.
